Like-named read-outs stand apart in the source and are kept apart here.
Key:
Design in all cases: species or system human, MV4-11 + K-562 + COLO205 + SK-N-BE2 + OVCAR-8
Conditions in all cases: read-out: apparent Kd, n = 1
[1] = system: TESK1
[2] = system: ROCK1
[3] = system: ROCK2
[4] = compound concentrations:100 nM and 1000 nM (sheet 'Samples')
[5] = compound concentrations: 100 nM and 1000 nM (sheet 'Samples'), CATDS: 1

N#Cc1ccc(C(=O)c2cnn(-c3ccc(F)cc3)c2N)cc1 [RO1153198-000]
potency estimated from few doses ([1]; compound concentrations: 100 nM and 1000 nM (sheet 'Samples'), CATDS: 0.53853377364092803): 1530 nM

Cc1nnc(-c2ccc(C)c(-c3ccc(C(=O)O)cc3)c2)o1 [GW608005X]
potency estimated from few doses [1, 4]: 900 nM

CC1=C(C(=O)Nc2ccc3[nH]nc(C)c3c2)C(c2ccc(C(F)(F)F)cc2)CC(=O)N1 (centres unmarked) [GSK466314A]
potency estimated from few doses ([2]; compound concentrations: 100 nM and 1000 nM (sheet 'Samples'), CATDS: 0.49623940575875802): 94.4 nM
potency estimated from few doses ([3]; compound concentrations: 100 nM and 1000 nM (sheet 'Samples'), CATDS: 0.50381802643412599): 91.6 nM

CC1=C(C(=O)Nc2ccc3[nH]ncc3c2)C(c2ccc(F)cc2)N=C(c2ccc(C(F)(F)F)nc2)N1 (centres unmarked) [GSK317354A]
potency estimated from few doses ([2]; compound concentrations: 100 nM and 1000 nM (sheet 'Samples'), CATDS: 0.52745543701192599): 630 nM
potency estimated from few doses ([3]; compound concentrations: 100 nM and 1000 nM (sheet 'Samples'), CATDS: 0.475261399355146): 777 nM

CC1=C(C(=O)Nc2cc3cn[nH]c3cc2F)C(c2ccc(C(F)(F)F)cc2)CC(=O)N1 (centres unmarked) [GSK429286A]
potency estimated from few doses ([2]; compound concentrations: 100 nM and 1000 nM (sheet 'Samples'), CATDS: 0.46177660943925602): 57.8 nM
potency estimated from few doses ([3]; compound concentrations: 100 nM and 1000 nM (sheet 'Samples'), CATDS: 0.48334108773041601): 53 nM

CCn1c(-c2nonc2N)nc2cnc(Oc3cccc(NC(=O)c4ccc(N(C)C)cc4)c3)cc21 [GSK248233A]
potency estimated from few doses [2, 4]: 230 nM
potency estimated from few doses [3, 4]: 181 nM

CN(C)CCCn1c(-c2nonc2N)nc2cnccc21 [SB-751399-B]
potency estimated from few doses ([2]; compound concentrations: 100 nM and 1000 nM (sheet 'Samples'), CATDS: 0.43789550307339298): 1470 nM
potency estimated from few doses ([3]; compound concentrations: 100 nM and 1000 nM (sheet 'Samples'), CATDS: 0.58263169675533599): 821 nM

Cl.NC(=O)c1cccc(Nc2nccc(Nc3ccc(Oc4cccc(Cl)c4)c(Cl)c3)n2)c1 [GW659008A]
potency estimated from few doses [1, 5]: 1780 nM

Nc1nonc1-c1nc2cnccc2n1C1CC1 [SB-736302]
potency estimated from few doses ([2]; compound concentrations: 100 nM and 1000 nM (sheet 'Samples'), CATDS: 0.19196895649818499): 1820 nM
potency estimated from few doses ([3]; compound concentrations: 100 nM and 1000 nM (sheet 'Samples'), CATDS: 0.21159695131376299): 1380 nM

COC(=O)c1cccc(NC(=O)NC2CCN(c3ccnc(Nc4ccc(F)cc4)n3)C2)c1 (centres unmarked) [GSK1379725A]
potency estimated from few doses [1, 5]: 1320 nM

CCCNC(=O)Nc1ccc(N(C)c2ccnc(NC3CC3)n2)cc1 [GW818933X]
potency estimated from few doses ([1]; compound concentrations: 100 nM and 1000 nM (sheet 'Samples'), CATDS: 0.44455887865749399): 1860 nM

Source: article PMC11062922 (Nature Chemical Biology, 2023)
